The results in this text go back to PubChem BioAssay (NCATS).

Values without a mark were called inactive. Inconclusive results are not listed. Calls of active or inactive are those of the source. Unless noted, the call rests on the fitted dose curve; in most records, active means well fitted curve in either direction with a large enough effect (not every such curve was filed as active); inconclusive means small, poorly fitted or top-dose-only effect, or another doubt; inactive means flat fitted curve, though single readings scatter.

The target in assay [1] is Lysosomal acid glucosylceramidase (Homo sapiens) (UniProt P04062). Description: Glucocerebrosidase-p2 (AID 348; in the data active means potency below about 10 µM; further: potency means the concentration at half of the fitted maximal effect). The settings on record: purified GBA, blue fluorogenic substrate, 40 min. An outline of the steps:
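Normal human glucocerebrosidase (0.2 nM) with blue fluorogenic substrate (80 uM final) in citrate/phosphate pH 5.9 with 10mM sodium taurocholate, 0.01% tween-20; 40 min RT, NaOH/glycine stop; fluorescence Ex 365/Em 440; AC50 from a titration from 0.6 nM upwards.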

Assay [2] is described as follows: AP1 Signaling Pathway (AID 357).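 Further: ME-180 reporter cells stimulated with EGF at its EC50 level; on the % scale 0 is the no-effect control and ±100 the full control effect.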 Conditions: ME-180 AP-1-bla reporter, EGF-induced, beta-lactamase ratio, 5 h; at 7.69 µM (top of the series) unless noted. An outline of the steps:
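Titration-series screen for positive or negative modulators of EC50 EGF-induced signaling in ME-180 cells carrying an AP-1-driven beta-lactamase reporter. After 5 hours at 37 degrees Celsius, CCF4 460nm/530nm emission ratio gave %Activity; AC50 values derived.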

Assay [3] in a line: Stat Signaling Pathway (AID 446).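 Further: ME-180 cervical cancer cells given 40 pM IL-6 alongside compound; SIE-controlled beta-lactamase reporter measured as 460/530 nm FRET emission ratio; on the % scale 0 is the no-effect control and ±100 the full control effect.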 The settings on record: ME-180 (cervical carcinoma) SIE beta-lactamase reporter, IL-6 stimulated, 5 h; at 7.69 µM (top of the series) unless noted. An outline of the steps: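 FRET read-out (405 nm excitation, 460/530 nm emission) of a beta-lactamase reporter under a STAT-inducible element in ME-180 cervical carcinoma cells. Cells with compound receive 40 pM IL-6 for 5 h. Values are normalised to AC90 stimulation and AC90 JAK-inhibitor controls.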

Assay [4] addresses Glucocorticoid receptor (Homo sapiens) (UniProt P04150). Nature of the assay: GR-EFC Redistribution (AID 451; calls by dose curve; further: potency means the concentration at half of the fitted maximal effect). The settings on record: CHO-K1 GR-EFC translocation, beta-gal luminescence, 2 h. In short, it runs like this:
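CHO-K1 cells expressing nuclear EA and GR-ED fragments of b-gal; compounds titrated up to 46 uM final, 2 h at 37 C. GR nuclear translocation read as complemented b-gal luminescence after 1 h RT detection.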

Assay [5] has as its target Mitogen-activated protein kinase 10 (Mus musculus) (UniProt Q61831). Nature of the assay: JNK3 AlphaScreen Assay (AID 530).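 Further: kinase came from lysate of stimulated human HepG2 cells; signal reports phosphorylation of biotinylated GST-cJun 1-79 at Ser73 with 10 µM ATP; on the % scale 0 is the no-effect control and ±100 the full control effect.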 The settings on record: JNK3 lysate, c-Jun phosphorylation; series mostly up to 57.1 µM. An outline of the steps:
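HepG2 lysate (IL-1b/TNFa pre-activated) + biotin-GST-cJun 1-79 + anti-pSer73 cJun; cpd titration, 15 min RT; ATP 10 uM start; Tris pH 7.6, MgCl2, DTT, vanadate; beads in EDTA buffer; AlphaScreen.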
For orientation: Bead proximity is the source of the signal in Alpha formats.

For assay [6], the target named is 3',5'-cyclic-AMP phosphodiesterase 4B (Homo sapiens) (UniProt Q07343). Nature of the assay: qHTS Assay for Inhibitors of PDE-IV (AID 607; active means well fitted activation curve with a large enough effect in the main read-out, with a control signal flat, not every such curve was filed as active; further: % of control where 0% means no effect). Conditions: HEK293 ACTOne CNG channel cells, membrane potential fluorescence; series mostly up to 22.9 µM. In short, it runs like this:
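Cell-based read-out of cAMP via a modified cyclic nucleotide-gated channel and membrane potential dye (535/590 nm) in HEK293 cells expressing PDE4 endogenously. Compounds tested up to 22.9 uM final; 100 uM RO 20-1724 reference.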
(In general: qHTS replaces the single test concentration by a dilution series.)

Assay [7] is described as follows: Primary qHTS for small molecule stabilizers of the endoplasmic reticulum resident proteome: Secreted ER Calcium Modulated Protein (SERCaMP) assay (AID 1508630; active means well fitted curve in the direction sought with a large enough effect; an effect the other way counts as inactive or inconclusive; further: on the % scale 0 is the no-effect control and ±100 the full control effect). Conditions: SH-SY5Y GLuc-SERCaMP (Gaussia luciferase released on ER calcium loss) secretion, thapsigargin, luminescence; series mostly up to 38.4 µM. In short, it runs like this:
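The SH-SY5Y reporter protocol was run at 3 concentrations up to 38.3 uM (primary) or 11 concentrations (follow-up): 16 h compound, 100 nM thapsigargin for 4 h, then extracellular luciferase luminescence.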

Assay [8] concerns the target Cytochrome P450 3A4 (Homo sapiens) (UniProt P08684). Nature of the assay: qHTS Assay for Inhibitors and Substrates of Cytochrome P450 3A4 (AID 884; active means well fitted curve in the direction sought with a large enough effect; an effect the other way counts as inactive or inconclusive; further: nearly all actives have a fitted effect of over 50% in size; further: potency means the concentration at half of the fitted maximal effect). The settings on record: recombinant CYP3A4, Luciferin-PPXE luminescence; series mostly up to 57.1 µM. In short, it runs like this: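 Luminescent readout of luciferin produced by CYP3A4 (20 nM) dealkylation of Luciferin-PPXE, 25 uM (its KM). NADPH-driven reaction ran 60 min at RT after 10 min compound preincubation; data scaled to 57 uM ketoconazole as 100% inhibition.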

Assay [9] shares this target. Description: qHTS Assay for Activators of Cytochrome P450 3A4 (AID 885; active means well fitted curve in the direction sought with a large enough effect; an effect the other way counts as inactive or inconclusive; further: nearly all actives have a fitted effect of over 65% in size). Conditions: recombinant CYP3A4, Luciferin-PPXE luminescence, 60 min; series mostly up to 57.1 µM. In short, it runs like this:
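Luminescent readout of luciferin formed from 25 uM Luciferin-PPXE (KM level) by 20 nM CYP3A4 in 200 mM KPO4, with 60 min NADPH-driven reaction at room temperature after 10 min compound exposure. Ketoconazole (57 uM) defined 100% inhibition.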

The target in assay [10] is Cytochrome P450 2C19 (Homo sapiens) (UniProt P33261). Nature of the assay: qHTS Assay for Inhibitors and Substrates of Cytochrome P450 2C19 (AID 899; active means well fitted curve in the direction sought with a large enough effect; an effect the other way counts as inactive or inconclusive; further: on the % scale 0 is the no-effect control and ±100 the full control effect; nearly all actives have a fitted effect of over 60% in size). The settings on record: recombinant CYP2C19, luciferin-H EGE luminescence; series mostly up to 57.1 µM. In short, it runs like this:
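5 nM human CYP2C19 with 10uM Luciferin-H EGE (at KM) in 50mM KPO4, compound preincubated 10 min at 37C, then NADPH regeneration for 60 min at 37C. Luciferin read by luminescence after detection reagent; normalized to 57uM ketoconazole as full inhibition.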

Assay [11] deals with Cytochrome P450 1A2 (Homo sapiens) (UniProt P05177). Description: p450-cyp1a2 (AID 410; calls by dose curve; further: potency means the concentration at half of the fitted maximal effect;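 on activity change, negative = inhibition: -100% = full effect of reference inhibitor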). Conditions: recombinant CYP1A2, luciferin-ME demethylation, luminescence; series mostly up to 57 µM. An outline of the steps: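 20nM CYP1A2, 100uM Luciferin-ME (=Km), 100mM KPO4; cpd 10 min RT; +NADPH regen, 60 min RT; stop/detect 20 min; luminescence. Normalized to furafylline 57 uM = full inhibition.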

Assay [12] can be described thus: NFAT Signaling Pathway (AID 444). The settings on record: Jurkat NFAT-bla M1, carbachol, beta-lactamase ratio, 5 h; at 7.69 µM (top of the series) unless noted. An outline of the steps: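 Jurkat cells with NFAT-driven β-lactamase reporter and co-expressed M1 receptor, stimulated with carbachol (final 1 uM, ~EC50), compound titration, 5 h at 37 °C. CCF4 loaded 1 h at RT; 460/530 nm ratio gave %activity and AC50.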

Assay [13] concerns the target Glucocorticoid receptor (Homo sapiens) (UniProt P04150). Description: GR-GFP Redistribution (AID 450;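 active means compounds whose dose series gives a full or clear partial fitted curve of increased nuclear translocation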; further: potency means the concentration at half of the fitted maximal effect). Conditions: U2OS GR-GFP nuclear translocation, laser cytometry, 2 h.

Glucocorticoid receptor (Homo sapiens), sequence (P04150 whole entry, looked up, the tested form may be a part): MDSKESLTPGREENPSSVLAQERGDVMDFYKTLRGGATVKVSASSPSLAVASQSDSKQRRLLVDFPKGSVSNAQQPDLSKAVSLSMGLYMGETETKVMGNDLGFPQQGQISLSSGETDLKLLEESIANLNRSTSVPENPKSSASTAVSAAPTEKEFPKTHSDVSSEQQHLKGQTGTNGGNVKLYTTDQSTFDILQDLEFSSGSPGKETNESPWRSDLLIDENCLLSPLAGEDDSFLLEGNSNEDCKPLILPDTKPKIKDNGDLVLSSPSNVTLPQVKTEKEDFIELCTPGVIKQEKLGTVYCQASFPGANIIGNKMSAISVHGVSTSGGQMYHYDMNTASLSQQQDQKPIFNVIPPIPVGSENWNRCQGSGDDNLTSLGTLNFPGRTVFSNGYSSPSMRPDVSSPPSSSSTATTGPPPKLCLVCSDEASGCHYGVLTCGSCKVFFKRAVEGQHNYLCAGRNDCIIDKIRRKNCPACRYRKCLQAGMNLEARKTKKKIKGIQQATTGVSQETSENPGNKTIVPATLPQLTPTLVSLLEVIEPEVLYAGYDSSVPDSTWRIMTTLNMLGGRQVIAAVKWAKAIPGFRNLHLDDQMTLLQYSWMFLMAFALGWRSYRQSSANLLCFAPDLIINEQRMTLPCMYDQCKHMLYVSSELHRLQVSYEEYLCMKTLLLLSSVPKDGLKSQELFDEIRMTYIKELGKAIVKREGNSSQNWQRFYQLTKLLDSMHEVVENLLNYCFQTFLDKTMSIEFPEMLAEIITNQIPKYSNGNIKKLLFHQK
Cytochrome P450 1A2 (Homo sapiens), sequence (P05177 whole entry, looked up): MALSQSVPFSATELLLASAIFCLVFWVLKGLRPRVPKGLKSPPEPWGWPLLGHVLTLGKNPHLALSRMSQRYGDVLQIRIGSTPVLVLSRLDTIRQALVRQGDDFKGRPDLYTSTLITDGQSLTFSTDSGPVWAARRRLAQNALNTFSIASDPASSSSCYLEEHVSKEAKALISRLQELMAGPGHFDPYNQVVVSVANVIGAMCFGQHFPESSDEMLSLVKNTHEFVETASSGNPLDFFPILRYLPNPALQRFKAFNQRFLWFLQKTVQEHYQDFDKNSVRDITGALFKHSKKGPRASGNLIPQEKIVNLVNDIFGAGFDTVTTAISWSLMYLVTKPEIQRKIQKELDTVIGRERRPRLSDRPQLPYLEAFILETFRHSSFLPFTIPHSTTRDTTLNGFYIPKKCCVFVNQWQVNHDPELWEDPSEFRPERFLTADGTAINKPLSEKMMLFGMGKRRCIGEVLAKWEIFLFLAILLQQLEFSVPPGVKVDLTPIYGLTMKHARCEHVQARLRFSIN
Lysosomal acid glucosylceramidase (Homo sapiens), sequence (P04062 whole entry, looked up): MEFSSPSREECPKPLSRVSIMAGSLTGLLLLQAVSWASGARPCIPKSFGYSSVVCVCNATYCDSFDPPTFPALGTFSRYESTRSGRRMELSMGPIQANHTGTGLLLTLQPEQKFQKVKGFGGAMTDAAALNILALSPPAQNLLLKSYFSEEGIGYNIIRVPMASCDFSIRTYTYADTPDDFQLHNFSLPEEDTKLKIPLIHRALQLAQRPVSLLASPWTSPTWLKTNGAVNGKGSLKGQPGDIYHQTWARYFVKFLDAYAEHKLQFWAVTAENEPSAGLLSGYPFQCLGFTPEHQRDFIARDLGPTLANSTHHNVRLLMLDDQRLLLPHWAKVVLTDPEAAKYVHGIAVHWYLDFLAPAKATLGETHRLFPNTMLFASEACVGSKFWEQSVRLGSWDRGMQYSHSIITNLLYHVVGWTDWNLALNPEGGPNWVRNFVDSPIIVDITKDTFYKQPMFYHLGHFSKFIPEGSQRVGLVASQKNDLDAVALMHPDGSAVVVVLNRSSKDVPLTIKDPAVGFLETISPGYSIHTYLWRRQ
Cytochrome P450 3A4 (Homo sapiens), sequence (P08684 whole entry, looked up): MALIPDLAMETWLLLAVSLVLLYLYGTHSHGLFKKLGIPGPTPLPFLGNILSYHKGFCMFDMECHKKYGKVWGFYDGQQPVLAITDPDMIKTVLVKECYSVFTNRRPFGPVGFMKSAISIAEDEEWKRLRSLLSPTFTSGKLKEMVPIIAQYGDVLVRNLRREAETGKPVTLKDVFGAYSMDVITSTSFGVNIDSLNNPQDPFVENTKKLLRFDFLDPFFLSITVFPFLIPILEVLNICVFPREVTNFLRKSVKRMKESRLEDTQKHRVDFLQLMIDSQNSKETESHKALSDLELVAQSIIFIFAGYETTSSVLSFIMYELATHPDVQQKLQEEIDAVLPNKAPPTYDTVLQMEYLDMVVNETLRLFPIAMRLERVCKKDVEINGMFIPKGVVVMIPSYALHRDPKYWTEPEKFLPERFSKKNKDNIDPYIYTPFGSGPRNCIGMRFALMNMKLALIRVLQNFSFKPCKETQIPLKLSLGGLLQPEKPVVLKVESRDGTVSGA
3',5'-cyclic-AMP phosphodiesterase 4B (Homo sapiens), sequence (Q07343 whole entry, looked up): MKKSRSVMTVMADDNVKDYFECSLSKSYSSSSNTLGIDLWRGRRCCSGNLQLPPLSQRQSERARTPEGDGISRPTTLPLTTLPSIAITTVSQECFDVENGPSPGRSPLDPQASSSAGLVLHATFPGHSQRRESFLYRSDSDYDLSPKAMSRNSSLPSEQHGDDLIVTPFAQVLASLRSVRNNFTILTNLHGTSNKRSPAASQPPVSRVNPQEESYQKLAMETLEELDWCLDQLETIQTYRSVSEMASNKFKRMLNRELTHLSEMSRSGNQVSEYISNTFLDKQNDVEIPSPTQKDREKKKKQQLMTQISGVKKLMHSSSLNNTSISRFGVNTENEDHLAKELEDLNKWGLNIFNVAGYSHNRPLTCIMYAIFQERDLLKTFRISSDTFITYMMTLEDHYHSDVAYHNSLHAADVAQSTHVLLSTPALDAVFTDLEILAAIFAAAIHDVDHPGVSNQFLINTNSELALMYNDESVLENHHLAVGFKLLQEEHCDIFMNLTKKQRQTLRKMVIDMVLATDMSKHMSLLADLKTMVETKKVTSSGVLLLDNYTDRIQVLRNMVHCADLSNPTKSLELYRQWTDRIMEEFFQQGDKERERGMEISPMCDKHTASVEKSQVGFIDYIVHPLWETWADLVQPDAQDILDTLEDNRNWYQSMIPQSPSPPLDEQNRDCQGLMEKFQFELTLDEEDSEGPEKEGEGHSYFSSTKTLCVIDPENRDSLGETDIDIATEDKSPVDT
Cytochrome P450 2C19 (Homo sapiens), sequence (P33261 whole entry, looked up): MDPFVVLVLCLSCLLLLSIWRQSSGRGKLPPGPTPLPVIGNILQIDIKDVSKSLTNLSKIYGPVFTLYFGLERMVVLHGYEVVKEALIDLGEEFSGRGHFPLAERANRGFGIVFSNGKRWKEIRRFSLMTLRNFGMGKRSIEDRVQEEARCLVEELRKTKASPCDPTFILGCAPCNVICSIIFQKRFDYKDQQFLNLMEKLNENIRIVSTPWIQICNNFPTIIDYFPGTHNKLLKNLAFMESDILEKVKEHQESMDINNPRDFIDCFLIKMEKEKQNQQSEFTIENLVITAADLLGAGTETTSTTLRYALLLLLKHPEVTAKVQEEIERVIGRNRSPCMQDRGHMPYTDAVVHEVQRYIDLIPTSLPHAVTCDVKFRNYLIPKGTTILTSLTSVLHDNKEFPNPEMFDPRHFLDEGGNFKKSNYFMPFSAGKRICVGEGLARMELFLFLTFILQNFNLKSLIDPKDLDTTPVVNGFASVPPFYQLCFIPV

Turning to `O=C(c1ccncc1)N1CCC2(CCCN(c3ncccn3)C2)CC1`, the values for the Potency in assay [1] and in assay [4] were above 11.4 µM and above 46 µM, respectively. In assay [2], the activity change, negative = inhibition was -5.83%. Moreover, in assay [3], the activity, negative = inhibition is 5.19%. Moreover, the Potency entry in [5] and in assay [6] was “inactive” in each case. For the same compound, in [7], the result was inactive.
`O=S(=O)(c1ccccc1)N1CCC2(CCCN(Cc3nccs3)C2)CC1`: the Potency in assay [1] is above 11.4 µM; in assay [4] it was above 46 µM; in assay [8], 3.16 µM (active). Moreover, the activity change, negative = inhibition in assay [2] was -17.2%. Besides, the activity, negative = inhibition in [3] was -1.51%. Besides, the Potency result in assay [5], in assay [6], in [9] and in [10] was “inactive” throughout. In addition, the outcome in [7] was inactive.
In the case of `O=C(c1ccncc1)N1CCC[C@@]2(CCN(Cc3cc(C(F)(F)F)cc(C(F)(F)F)c3)C2)C1`, the Potency was above 11.4 µM in assay [1] and above 46 µM in [4]. Moreover, the activity change, negative = inhibition in assay [2] was 8.67%. Moreover, the activity, negative = inhibition in assay [3] is -0.599%. Further, the Potency result in assay [5] and in assay [6] was “inactive” in each case. Moreover, the outcome in assay [7] was inactive.
For the compound `COc1ccc(C(=O)N2CCC3(CCCN(c4ccncc4)C3)CC2)cc1`, the Potency in assay [1] was above 11.4 µM; in assay [4], above 46 µM. In assay [2], the activity change, negative = inhibition is 7.18%. Further, in assay [3], the activity, negative = inhibition is 8.4%. Moreover, the Potency result in assay [5] and in assay [6] was “inactive” in each case. Besides, in assay [7], the result was inactive.
In the case of `O=S(=O)(c1ccccc1)N1CCC2(CCN(c3ncccn3)CC2)CC1`, the Potency in assay [1] is above 11.4 µM; in assay [4] it was above 46 µM. For the same compound, the Potency entry in [11], in assay [5], in assay [6] and in [9] was “inactive” each time. The activity change, negative = inhibition in assay [12] is -15.7%. For the same compound, in [3], the activity, negative = inhibition was -15.6%. Moreover, in assay [7], the result was inactive.
With `Cn1c(=O)c(-c2ccccc2)nc2cnc(Oc3ccccc3)nc21`, the Potency in assay [1] was above 11.4 µM; in [11], 2 µM (active); in assay [13], above 9.22 µM; in assay [4], above 46 µM. The activity change, negative = inhibition in assay [12] is 7.65%. In addition, in assay [3], the activity, negative = inhibition was -0.677%. For the same compound, the Potency entry in assay [5], in assay [6] and in assay [8] was “inactive” each time. The result in [7] was inactive.
Turning to `COc1cccc(Nc2ncc3nc(CCc4ccccc4)c(=O)n(C4CC4)c3n2)c1`, the Potency in assay [1] is above 11.4 µM; in assay [11], 5.01 µM (active); in assay [13], above 9.22 µM; in [4], above 46 µM. Further, the activity, negative = inhibition in assay [3] is -19.3%. Besides, the Potency entry in [5] and in assay [9] was “inactive” each time. In addition, the result in assay [7] was inactive.
As to `Cn1c(=O)c(-c2ccc(F)cc2)nc2cnc(Oc3ccccc3)nc21`, the Potency was above 11.4 µM in assay [1], 0.316 µM (active) in assay [11], above 9.22 µM in assay [13] and above 46 µM in assay [4]. Also, in assay [12], the activity change, negative = inhibition is 5.5%. In addition, the activity, negative = inhibition in [3] is -0.989%. Further, the Potency result in assay [5], in assay [6] and in [8] was “inactive” throughout. The outcome in [7] was inactive.
With `O=C(c1ccco1)N1CCC2(CCCN(c3ccccn3)C2)CC1`, the values for the Potency in assay [1], in assay [11] and in assay [4] were above 11.4 µM, 10 µM (active) and above 46 µM, respectively. The activity, negative = inhibition in assay [3] was -3.59%. Besides, the Potency entry in [5], in assay [6] and in [9] was “inactive” each time. Moreover, the outcome in assay [7] was inactive.
